Unmarked numbers belong to inactive results. Results filed as inconclusive are left out. The source made the active and inactive calls. Unless noted, calls come from the whole dose curve; as a rule, active = well fitted curve in the direction sought with a large enough effect; inconclusive = small, poorly fitted or top-dose-only effect, or another doubt; inactive = no such curve, though single readings can be large; an effect the other way counts as inactive or inconclusive.
Assays:
[1] = target: Cytochrome P450 1A2 (Homo sapiens) (UniProt P05177); assay: p450-cyp1a2 (AID 410; calls by dose curve;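 note: -100% = full effect of reference inhibitor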); details: recombinant CYP1A2, luciferin-ME demethylation, luminescence; series mostly up to 57 µM
Method in brief: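 Human CYP1A2 (20nM) demethylated Luciferin-ME at its Km (100uM) in 100mM KPO4. After 10 min compound preincubation, NADPH regeneration ran the reaction 60 min at room temperature. Luciferin was read by luminescence, normalized to 57 uM furafylline.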

[2] = NFAT Signaling Pathway (AID 444; active = well fitted curve in either direction with a large enough effect, not every such curve was filed as active;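 note: carbachol stimulus at about its EC50 of 1 µM final; % is set by controls: 0 for no effect and ±100 for the full control effect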); details: Jurkat NFAT-bla M1, carbachol, beta-lactamase ratio, 5 h; at 7.69 µM (top of the series) unless noted
Method in brief: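 Jurkat cells with NFAT-driven β-lactamase reporter and co-expressed M1 receptor, stimulated with carbachol (final 1 uM, ~EC50), compound titration, 5 h at 37 °C. CCF4 loaded 1 h at RT; 460/530 nm ratio gave %activity and AC50.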

[3] = target: Mitogen-activated protein kinase 10 (Mus musculus) (UniProt Q61831); assay: JNK3 AlphaScreen Assay (AID 530; active = well fitted curve in either direction with a large enough effect, not every such curve was filed as active;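 note: kinase came from lysate of stimulated human HepG2 cells; signal reports phosphorylation of biotinylated GST-cJun 1-79 at Ser73 with 10 µM ATP; % is set by controls: 0 for no effect and ±100 for the full control effect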); details: JNK3 lysate, c-Jun phosphorylation; series mostly up to 57.1 µM
Method in brief: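 qHTS format: compounds tested as titrations against IL-1beta/TNF-alpha-activated HepG2 lysate JNK3 with biotin-GST-cJun substrate and 10 uM ATP at room temperature. Loss of anti-phospho-cJun AlphaScreen signal indicates inhibition.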

[4] = target: 3',5'-cyclic-AMP phosphodiesterase 4B (Homo sapiens) (UniProt Q07343); assay: qHTS Assay for Inhibitors of PDE-IV (AID 607; active = well fitted activation curve with a large enough effect in the main read-out, with a control signal flat, not every such curve was filed as active; note: % of control where 0% means no effect); details: HEK293 ACTOne CNG channel cells, membrane potential fluorescence; series mostly up to 22.9 µM
Method in brief: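 Cell-based read-out of cAMP via a modified cyclic nucleotide-gated channel and membrane potential dye (535/590 nm) in HEK293 cells expressing PDE4 endogenously. Compounds tested up to 22.9 uM final; 100 uM RO 20-1724 reference.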

[5] = target: Guanine nucleotide-binding protein G(i) subunit alpha-1 (Homo sapiens) (UniProt P63096); assay: qHTS Assay for Inhibitors of RGS12 GoLoco Motif Activity (Green Fluorophore) (AID 879); details: Galphai1/FITC-RGS12 GoLoco peptide, fluorescence polarization; series mostly up to 57.1 µM;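 note: 0% = labeled peptide with Gαi1 and full inhibition = labeled peptide alone without protein; negative values mean loss of peptide binding seen as reduced polarization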
Method in brief: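 Fluorescence polarization assay: 50 nM Gαi1 with 10 nM FITC-labeled RGS12 GoLoco peptide in 10 mM Tris pH 7.5, 150 mM NaCl, 0.1 mM GDP, 0.05% NP40, 10 min at room temperature with compound.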

[6] = target: Cytochrome P450 3A4 (Homo sapiens) (UniProt P08684); assay: qHTS Assay for Activators of Cytochrome P450 3A4 (AID 885); details: recombinant CYP3A4, Luciferin-PPXE luminescence, 60 min; series mostly up to 57.1 µM; note: nearly all actives have a fitted effect of over 65% in size
Method in brief: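 Signal was normalized against complete inhibition by 57 uM ketoconazole. The reaction used 20nM CYP3A4 with 25uM Luciferin-PPXE, 10-min compound preincubation and a 60-min NADPH-supported step at RT.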

[7] = target: Cytochrome P450 2D6 (Homo sapiens) (UniProt P10635); assay: qHTS Assay for Inhibitors and Substrates of Cytochrome P450 2D6 (AID 891); details: recombinant CYP2D6, luciferin-ME EGE luminescence; series mostly up to 57.1 µM; note: potency is the fitted concentration of half-maximal effect; nearly all actives have a fitted effect of over 60% in size
Method in brief: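 Human CYP2D6 (5 nM) with 30 uM Luciferin-ME EGE (at Km) in 100 mM KPO4, compound preincubated 10 min, then NADPH regeneration system for 60 min at room temperature. Luciferin read by luminescence; normalized to 1.43 uM quinidine.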

[8] = qHTS Assay for Identification of Small Molecule Antagonists for Thrombopoietin (TPO) Signaling Pathway (AID 918); details: TPO-dependent cell signaling reporter, antagonist mode; note: potency is the fitted concentration of half-maximal effect; nearly all actives have a fitted effect of over 60% in size
Method in brief: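 Murine Ba/F3 cells stably expressing human TPO receptor and a Glycoprotein IIb promoter–luciferase reporter were IL-3-starved overnight, treated with compounds plus TPO (26 pM final, its EC50) for 24 hrs at 37 C, then read by luminescence.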

[9] = target: Muscarinic acetylcholine receptor M1 (Rattus norvegicus) (UniProt P08482); assay: qHTS Assay for Antagonists of Acetylcholine Muscarinic M1 Receptor: Measurement of IP-One Response (AID 944); details: CHO-M1 cells, IP-One HTRF, antagonist mode; series mostly up to 46.1 µM; note: potency is the fitted concentration of half-maximal effect; nearly all actives have a fitted effect of over 75% in size
Method in brief: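 CHO cells expressing rat M1 receptor, recovered overnight, were pre-incubated 10 min with compound, then stimulated 30 min with carbachol at EC80 (200 nM) in LiCl-containing buffer, pH 7.4. IP1 accumulation was read by HTRF (620/665 nm).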

[10] = target: Pyruvate kinase (Leishmania mexicana) (UniProt Q27686); assay: qHTS Validation Assay for Inhibitors of Leishmania Mexicana Pyruvate Kinase (AID 945);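 note: 0% = DMSO only neutral control wells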; details: purified L. mexicana pyruvate kinase, enzyme activity, E451W mutant enzyme; series mostly up to 57.5 µM
Method in brief: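 Mutant LmPYK (E451W), 0.2 nM, plus 0.5 mM PEP and 0.1 mM ADP in 50 mM imidazole pH 7.2 containing 0.01% Tween 20 and 0.05% BSA. Incubated 1 h at room temperature; luminescence via PKLight, normalized to DMSO.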

[11] = target: Pyruvate kinase PKM (Homo sapiens) (UniProt P14618); assay: qHTS Assay for Activators of Human Muscle Pyruvate Kinase (AID 954; active = well fitted curve in the direction sought with a large enough effect, not every such curve was filed as active;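 note: 0% = uninhibited enzyme and -100% = no enzyme or full thiadiazolimine inhibition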); details: purified human muscle pyruvate kinase, luciferase-coupled luminescence, 1 h; series mostly up to 57.5 µM
Method in brief: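 Human PKM2 activity is measured as ATP generation, detected by luciferase-coupled luminescence. The enzyme (0.1 nM) acts on 0.5 mM PEP and 0.1 mM ADP for 1 h at ambient temperature; data are normalized to uninhibited and full-inhibition wells.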

[12] = target: Alpha-galactosidase A (Homo sapiens) (UniProt P06280); assay: Counterscreen for Glucocerebrosidase Inhibitors: qHTS Assay for Human alpha-Galactosidase at pH 4.5 (AID 992); details: purified enzyme, fluorogenic substrate; series mostly up to 76.9 µM; note: 0% is about no effect
Method in brief: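 Quantitative HTS: compounds tested from 0.7 nM up to 77 uM against 2 nM enzyme with 80 uM 4-MU alpha-D-galactopyranoside. The 20 min room-temperature reaction is stopped with 1M NaOH/1M glycine, pH 10.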

[13] = target: alpha-glucosidase (Oryza sativa, rice) (UniProt Q653V4); assay: Counterscreen for Glucocerebrosidase Inhibitors: qHTS Assay for Rice alpha-Glucosidase at pH 5.0 (AID 997); details: rice alpha-glucosidase enzyme activity; series mostly up to 76.9 µM;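 note: 0% = full activity with enzyme and -100% = basal without enzyme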
Method in brief: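 Rice alpha-glucosidase (4 nM final) with 400 uM 4-methylumbelliferyl-alpha-D-glucopyranoside in citrate buffer pH 5.0, 20 min at room temperature, stopped at pH 10; fluorescence 365/440 nm, compounds 0.7 nM–77 uM, AC50 from Hill fits.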

[14] = Counterscreen for APE1 Inhibitors: Fluorescent Dye Displacement Validation Assay (AID 1707); details: fluorescent dye displacement from DNA; series mostly up to 57.1 µM;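 note: plate controls were ThO with dsDNA and no compound for no effect and ThO without dsDNA for full effect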
Method in brief: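 Compounds are scored by their ability to displace Thiazole Orange (250 nM) from a 50 nM TAMRA-tagged duplex bearing a tetrahydrofuran abasic site. Buffer is 50 mM Tris-HCl pH7.5, 50mM NaCl, 2 mM MgCl2, 0.01% Tween-20.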

[15] = target: Endonuclease 4 (Escherichia coli (strain K12)) (UniProt P0A6C1); assay: Counterscreen for APE1 Inhibitors: qHTS Validation Assay for Inhibitors of Endonuclease IV (AID 1708); note: potency is the fitted concentration of half-maximal effect; details: E. coli endonuclease IV, DNA cleavage fluorescence; series mostly up to 57.1 µM
Method in brief: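 Cleavage of a quenched abasic-site DNA duplex (50 nM, 5'-TAMRA, 3'-BHQ-2) by 2 nM enzyme is followed as fluorescence increase. Compounds are preincubated with enzyme 15 min at room temperature before substrate addition.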

[16] = qHTS for differential inhibitors of proliferation of Plasmodium falciparum line 7G8 (AID 1815); details: Plasmodium falciparum 7G8 proliferation inhibition; series mostly up to 28.7 µM;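 note: potency is the fitted concentration of half-maximal effect; parasite growth measured after three days of incubation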
[17] = qHTS for differential inhibitors of proliferation of Plasmodium falciparum line GB4 (AID 1816); details: Potency: Plasmodium falciparum GB4 proliferation inhibition; series mostly up to 28.7 µM;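 note: potency is the fitted concentration of half-maximal effect; parasite growth measured after 72 h incubation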
[18] = qHTS for differential inhibitors of proliferation of Plasmodium falciparum line 3D7 (AID 1876); note: potency is the fitted concentration of half-maximal effect; details: P. falciparum 3D7 proliferation inhibition; series mostly up to 28.7 µM
[19] = qHTS for differential inhibitors of proliferation of Plasmodium falciparum line D10 (AID 1877); details: series mostly up to 28.7 µM;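 note: potency is the fitted concentration of half-maximal effect; parasites grown with compound for 72 h before DNA staining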
[20] = qHTS for differential inhibitors of proliferation of Plasmodium falciparum line Dd2 (AID 1882); details: Potency: Plasmodium falciparum Dd2 proliferation inhibition; series mostly up to 28.7 µM; note: potency is the fitted concentration of half-maximal effect; nearly all actives have a fitted effect of over 65% in size
Method in brief: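 SYBR Green I DNA fluorescence read-out, ex 485/em 535 nm. Signals were normalized to 0.29 uM artemisinin and DMSO wells, then corrected using vehicle-only plates flanking each stack. Parasite growth ran 72 h in erythrocytes before lysis.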

[21] = qHTS for differential inhibitors of proliferation of Plasmodium falciparum line W2 (AID 1883); details: Potency: Plasmodium falciparum W2 proliferation inhibition; series mostly up to 28.7 µM;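 note: potency is the fitted concentration of half-maximal effect; parasites grown with compound for 72 h before lysis and staining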
[22] = qHTS for differential inhibitors of proliferation of Plasmodium falciparum line HB3 (AID 1886); details: Potency: Plasmodium falciparum HB3 proliferation inhibition; series mostly up to 28.7 µM;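 note: potency is the fitted concentration of half-maximal effect; parasites grown with compound for 72 h before SYBR Green readout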
[23] = Quantitative high throughput screen for delayed death inhibitors of the malarial parasite plastid, 48 hour incubation (AID 488752); details: Plasmodium falciparum growth; series mostly up to 28.7 µM; note: potency is the fitted concentration of half-maximal effect; nearly all actives have a fitted effect of over 65% in size
Method in brief: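 Erythrocytes infected with P. falciparum carrying an integrated firefly luciferase reporter (2% hematocrit, 0.1% parasitemia final) were exposed to compounds in RPMI 1640/0.5% Albumax for 48 h at 37 C, 5% CO2. Growth inhibition was scored as reduced luminescence.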

[24] = target: M-phase phosphoprotein 8 (Homo sapiens) (UniProt Q99549); assay: qHTS Validation Assay for Inhibitors for MPP8 Chromodomain Interactions with Methylated Histone Tails (AID 488949); details: AlphaScreen MPP8 binding to H3K9me3 peptide; series mostly up to 114 µM; note: potency is the fitted concentration of half-maximal effect; nearly all actives have a fitted effect of over 55% in size
Method in brief: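 Chemiluminescent proximity assay: histidine-tag capture via nickel acceptor beads, biotin peptide via streptavidin donor beads. Protein and peptide each at 50 nM, pH 7.4, with 30 min incubations at room temperature for complex formation, compound exposure and bead binding.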

[25] = target: Thyrotropin receptor (Homo sapiens) (UniProt P16473); assay: qHTS Assay for Antagonists of the Thyroid Stimulating Hormone Receptor (AID 488980); details: TSHR-expressing cells, cAMP antagonist read-out; series mostly up to 57.5 µM; note: 0% is about no effect
Method in brief: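 Inhibition of TSH-stimulated cAMP accumulation was quantified by homogeneous time-resolved FRET in TSHR-transfected HEK293 cells. Agonist: TSH, 4 nM final (EC80).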

[26] = target: Thyrotropin-releasing hormone receptor (Homo sapiens) (UniProt P34981); assay: qHTS for Small Molecule Agonists and Allosteric Enhancers of Human TRH Receptor: Validation Screen for Agonists (AID 493127;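 active = calcium activation more than 3 SD above the typical response in the agonist read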;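 note: intracellular calcium rise by fluo-8 fluorescence before TRH EC20 addition; 0% is about no effect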); details: TRH receptor agonist cell assay; at 2 µM; stronger effect = higher value
Method in brief: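 TRHR-expressing cells were plated overnight in serum-containing medium, then loaded with fluo-8 calcium dye at room temperature for 30 min–1.5 h. After a 10 s baseline, compound was pin-transferred and calcium fluorescence (ex 480/em 530) read kinetically for agonist response.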

[27] = target: Galactokinase (Homo sapiens) (UniProt P51570); assay: qHTS Validation Assay for Inhibitors of Human Galactokinase (GALK) (AID 493189); details: purified human GALK enzyme activity, qHTS 7-point titration; series mostly up to 57.5 µM; note: 0% is about no effect
Method in brief: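 Enzyme activity is inferred from ATP consumption: human GALK phosphorylates galactose (100 uM) using 35 uM ATP for 1 h at room temperature, and luciferase-based Kinase-Glo Plus reports unconsumed ATP.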

[28] = target: Voltage-gated inwardly rectifying potassium channel KCNH2 (Homo sapiens) (UniProt Q12809); assay: qHTS Assay for Small Molecule Inhibitors of the Human hERG Channel Activity (AID 588834); details: U2OS BacMam hERG, FluxOR thallium flux fluorescence; series mostly up to 92.2 µM;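 note: potency is the fitted concentration of half-maximal effect; lower thallium flux fluorescence means stronger hERG block; nearly all actives have a fitted effect of over 50% in size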
Method in brief: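 Blockade is seen as reduced FluxOR thallium-flux fluorescence in U2OS cells expressing hERG from a BacMam construct, in Opti-MEM with 2% FCS. Concentration-response data fitted to the Hill equation for AC50.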

Voltage-gated inwardly rectifying potassium channel KCNH2 (Homo sapiens), sequence (Q12809 whole entry, looked up): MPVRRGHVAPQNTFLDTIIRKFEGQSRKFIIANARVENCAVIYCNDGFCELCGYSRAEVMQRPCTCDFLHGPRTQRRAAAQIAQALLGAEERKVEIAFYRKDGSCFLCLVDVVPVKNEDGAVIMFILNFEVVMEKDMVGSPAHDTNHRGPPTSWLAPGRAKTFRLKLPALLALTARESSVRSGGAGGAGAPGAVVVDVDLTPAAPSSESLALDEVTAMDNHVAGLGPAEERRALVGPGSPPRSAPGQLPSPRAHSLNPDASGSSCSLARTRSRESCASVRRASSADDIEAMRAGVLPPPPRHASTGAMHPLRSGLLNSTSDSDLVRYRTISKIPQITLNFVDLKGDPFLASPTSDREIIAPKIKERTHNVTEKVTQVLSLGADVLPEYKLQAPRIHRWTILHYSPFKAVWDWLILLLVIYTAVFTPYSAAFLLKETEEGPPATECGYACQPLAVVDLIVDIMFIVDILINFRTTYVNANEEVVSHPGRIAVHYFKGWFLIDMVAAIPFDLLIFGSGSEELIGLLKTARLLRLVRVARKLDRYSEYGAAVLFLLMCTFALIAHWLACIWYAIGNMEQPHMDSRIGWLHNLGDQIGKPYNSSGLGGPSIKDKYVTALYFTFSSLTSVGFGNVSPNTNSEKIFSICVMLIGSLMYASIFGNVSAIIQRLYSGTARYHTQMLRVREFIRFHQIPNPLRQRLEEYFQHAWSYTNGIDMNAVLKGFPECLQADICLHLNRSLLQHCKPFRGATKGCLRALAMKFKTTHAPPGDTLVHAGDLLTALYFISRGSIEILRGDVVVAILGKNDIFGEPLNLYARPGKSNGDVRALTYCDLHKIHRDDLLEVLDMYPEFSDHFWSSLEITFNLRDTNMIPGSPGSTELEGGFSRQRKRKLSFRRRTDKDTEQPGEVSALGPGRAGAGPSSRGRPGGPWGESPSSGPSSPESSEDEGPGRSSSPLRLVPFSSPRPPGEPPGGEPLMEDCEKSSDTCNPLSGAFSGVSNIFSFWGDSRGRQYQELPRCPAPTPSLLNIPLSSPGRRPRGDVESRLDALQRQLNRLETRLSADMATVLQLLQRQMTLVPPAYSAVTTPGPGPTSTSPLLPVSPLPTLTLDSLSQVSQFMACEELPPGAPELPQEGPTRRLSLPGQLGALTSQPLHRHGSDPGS
Guanine nucleotide-binding protein G(i) subunit alpha-1 (Homo sapiens), sequence (P63096 whole entry, looked up): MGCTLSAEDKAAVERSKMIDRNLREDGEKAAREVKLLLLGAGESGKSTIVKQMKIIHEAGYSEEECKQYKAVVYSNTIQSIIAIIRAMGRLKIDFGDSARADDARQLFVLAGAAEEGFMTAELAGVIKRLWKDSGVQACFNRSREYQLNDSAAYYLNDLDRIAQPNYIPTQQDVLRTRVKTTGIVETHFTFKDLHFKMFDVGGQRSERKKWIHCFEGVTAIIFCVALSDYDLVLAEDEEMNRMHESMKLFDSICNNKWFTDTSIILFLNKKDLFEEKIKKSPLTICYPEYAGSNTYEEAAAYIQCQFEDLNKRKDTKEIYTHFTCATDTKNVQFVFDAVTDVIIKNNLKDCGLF
Galactokinase (Homo sapiens), sequence (P51570 whole entry, looked up): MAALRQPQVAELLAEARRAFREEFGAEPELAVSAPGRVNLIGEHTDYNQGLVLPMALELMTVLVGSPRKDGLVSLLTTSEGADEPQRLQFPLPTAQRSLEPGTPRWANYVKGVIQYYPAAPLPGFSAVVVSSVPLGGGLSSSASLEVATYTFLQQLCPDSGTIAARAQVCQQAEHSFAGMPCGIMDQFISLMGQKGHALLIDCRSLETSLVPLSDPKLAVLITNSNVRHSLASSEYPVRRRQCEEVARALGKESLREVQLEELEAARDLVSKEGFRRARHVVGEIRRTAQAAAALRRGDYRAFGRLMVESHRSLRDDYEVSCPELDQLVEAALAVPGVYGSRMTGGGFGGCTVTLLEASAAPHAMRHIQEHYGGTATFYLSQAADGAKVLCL
Pyruvate kinase PKM (Homo sapiens), sequence (P14618 whole entry, looked up): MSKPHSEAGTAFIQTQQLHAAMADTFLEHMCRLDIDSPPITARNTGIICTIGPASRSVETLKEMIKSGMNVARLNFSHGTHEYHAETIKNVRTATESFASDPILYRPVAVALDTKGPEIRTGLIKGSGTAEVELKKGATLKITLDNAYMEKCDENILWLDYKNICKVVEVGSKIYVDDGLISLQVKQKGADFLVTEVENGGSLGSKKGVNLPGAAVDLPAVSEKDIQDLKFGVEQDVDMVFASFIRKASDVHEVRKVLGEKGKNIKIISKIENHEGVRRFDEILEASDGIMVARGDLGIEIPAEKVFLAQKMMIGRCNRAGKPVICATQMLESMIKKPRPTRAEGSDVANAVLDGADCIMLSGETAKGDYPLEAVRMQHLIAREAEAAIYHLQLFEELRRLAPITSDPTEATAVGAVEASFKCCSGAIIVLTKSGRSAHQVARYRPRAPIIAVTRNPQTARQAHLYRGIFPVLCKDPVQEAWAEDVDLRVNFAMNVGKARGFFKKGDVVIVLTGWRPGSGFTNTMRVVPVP
Pyruvate kinase (Leishmania mexicana), sequence (Q27686 2-499 E452W): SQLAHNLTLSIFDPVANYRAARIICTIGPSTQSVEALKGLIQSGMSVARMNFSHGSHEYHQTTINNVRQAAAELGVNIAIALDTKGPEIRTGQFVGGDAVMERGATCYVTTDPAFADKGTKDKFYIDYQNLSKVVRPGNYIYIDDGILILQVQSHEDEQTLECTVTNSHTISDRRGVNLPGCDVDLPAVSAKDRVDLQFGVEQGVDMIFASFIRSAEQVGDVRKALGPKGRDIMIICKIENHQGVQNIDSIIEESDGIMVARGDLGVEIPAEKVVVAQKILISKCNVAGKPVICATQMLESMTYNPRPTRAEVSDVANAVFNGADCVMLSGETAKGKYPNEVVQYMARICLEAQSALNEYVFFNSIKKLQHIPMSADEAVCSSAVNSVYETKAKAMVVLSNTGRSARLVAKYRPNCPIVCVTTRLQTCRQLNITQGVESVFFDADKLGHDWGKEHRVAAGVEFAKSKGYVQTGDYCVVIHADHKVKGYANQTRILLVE
Alpha-galactosidase A (Homo sapiens), sequence (P06280 whole entry, looked up): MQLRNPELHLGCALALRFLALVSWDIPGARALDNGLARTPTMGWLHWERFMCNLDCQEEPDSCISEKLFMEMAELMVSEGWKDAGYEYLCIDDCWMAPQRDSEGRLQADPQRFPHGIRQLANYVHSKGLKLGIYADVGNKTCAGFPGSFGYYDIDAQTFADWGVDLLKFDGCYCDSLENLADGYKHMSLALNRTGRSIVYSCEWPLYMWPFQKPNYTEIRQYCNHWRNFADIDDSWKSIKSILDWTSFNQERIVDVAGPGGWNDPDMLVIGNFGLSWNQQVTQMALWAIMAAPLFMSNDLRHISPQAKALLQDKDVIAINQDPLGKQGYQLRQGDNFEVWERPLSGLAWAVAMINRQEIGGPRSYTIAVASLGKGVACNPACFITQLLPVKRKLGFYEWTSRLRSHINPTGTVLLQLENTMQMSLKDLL
Thyrotropin-releasing hormone receptor (Homo sapiens), sequence (P34981 whole entry, looked up): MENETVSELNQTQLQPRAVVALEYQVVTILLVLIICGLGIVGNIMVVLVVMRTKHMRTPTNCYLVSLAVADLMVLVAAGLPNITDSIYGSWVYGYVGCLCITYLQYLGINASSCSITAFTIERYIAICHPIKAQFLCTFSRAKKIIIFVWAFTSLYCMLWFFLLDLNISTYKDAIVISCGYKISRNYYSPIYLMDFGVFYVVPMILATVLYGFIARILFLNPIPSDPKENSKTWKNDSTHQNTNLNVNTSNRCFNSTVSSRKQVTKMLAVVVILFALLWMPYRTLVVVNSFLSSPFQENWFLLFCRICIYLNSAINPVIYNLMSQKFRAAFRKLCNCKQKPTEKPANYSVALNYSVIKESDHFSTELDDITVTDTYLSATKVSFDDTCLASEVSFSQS
Cytochrome P450 2D6 (Homo sapiens), sequence (P10635 whole entry, looked up): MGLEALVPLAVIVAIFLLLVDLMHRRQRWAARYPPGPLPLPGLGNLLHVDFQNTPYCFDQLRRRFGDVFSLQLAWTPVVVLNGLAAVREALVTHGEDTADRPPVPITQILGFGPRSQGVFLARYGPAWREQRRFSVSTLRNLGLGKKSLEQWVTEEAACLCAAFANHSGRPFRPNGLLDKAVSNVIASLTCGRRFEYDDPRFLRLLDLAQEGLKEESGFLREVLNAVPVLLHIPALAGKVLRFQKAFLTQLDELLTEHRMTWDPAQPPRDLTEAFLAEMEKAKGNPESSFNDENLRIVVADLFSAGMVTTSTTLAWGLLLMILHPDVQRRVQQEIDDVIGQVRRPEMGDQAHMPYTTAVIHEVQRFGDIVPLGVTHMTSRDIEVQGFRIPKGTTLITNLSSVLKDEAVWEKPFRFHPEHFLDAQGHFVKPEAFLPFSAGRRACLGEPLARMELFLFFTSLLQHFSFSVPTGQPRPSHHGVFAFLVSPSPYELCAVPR
Thyrotropin receptor (Homo sapiens), sequence (P16473 whole entry, looked up): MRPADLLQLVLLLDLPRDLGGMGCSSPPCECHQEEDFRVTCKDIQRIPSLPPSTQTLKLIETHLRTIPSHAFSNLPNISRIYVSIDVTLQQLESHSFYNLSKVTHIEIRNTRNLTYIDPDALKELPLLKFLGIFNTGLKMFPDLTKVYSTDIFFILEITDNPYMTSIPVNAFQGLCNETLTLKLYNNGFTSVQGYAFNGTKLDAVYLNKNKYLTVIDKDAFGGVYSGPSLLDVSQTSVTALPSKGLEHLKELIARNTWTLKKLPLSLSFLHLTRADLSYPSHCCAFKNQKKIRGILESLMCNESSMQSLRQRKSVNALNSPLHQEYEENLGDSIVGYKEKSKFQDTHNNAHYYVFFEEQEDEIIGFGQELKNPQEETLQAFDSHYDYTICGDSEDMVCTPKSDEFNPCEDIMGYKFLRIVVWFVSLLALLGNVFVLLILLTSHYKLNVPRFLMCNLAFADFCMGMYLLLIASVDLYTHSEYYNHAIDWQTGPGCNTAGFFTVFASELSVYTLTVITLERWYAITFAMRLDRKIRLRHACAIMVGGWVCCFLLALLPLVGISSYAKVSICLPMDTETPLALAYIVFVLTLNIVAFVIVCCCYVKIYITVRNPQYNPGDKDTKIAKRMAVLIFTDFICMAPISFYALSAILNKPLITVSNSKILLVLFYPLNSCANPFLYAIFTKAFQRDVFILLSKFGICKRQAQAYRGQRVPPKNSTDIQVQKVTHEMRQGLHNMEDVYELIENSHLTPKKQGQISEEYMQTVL

Structure (SMILES): Cc1cc(N)c2ccccc2[n+]1CCCCCCCCCCCCCC[n+]1c(C)cc(N)c2ccccc21
- Potency [1]: inactive
- activity change, negative = inhibition [2]: -82.1% [at 38 µM] (active)
- Potency [3]: inactive
- Potency [4]: inactive
- Potency [5]: inactive
- outcome [6]: inactive
- Potency [7]: 7940 nM (active)
- Potency [8]: 2510 nM (active)
- Potency [9]: 3980 nM (active)
- outcome [10]: inactive
- outcome [11]: inactive
- outcome [12]: inactive
- outcome [13]: inactive
- outcome [14]: inactive
- Potency [15]: 28200 nM (active)
- Potency [16]: 316 nM (active)
- Potency [17]: 316 nM (active)
- Potency [18]: 126 nM (active)
- Potency [19]: 316 nM (active)
- Potency [20]: 355 nM (active)
- Potency [21]: 141 nM (active)
- Potency [22]: 316 nM (active)
- Potency [23]: 1470 nM (active)
- Potency [24]: 39800 nM (active)
- outcome [25]: inactive
- activation [26]: -0.125%
- outcome [27]: inactive
- Potency [28]: 7080 nM (active)
